# Hits are enriched below; roughly 3.4% of the tested compounds scored in any of these assays.
# MITF primary: MITF inhibitors, primary screen, biochemical, AlphaScreen, human; 0.91% of 650,000 active; AlphaScreen MITF homodimerization, bead proximity signal; AID 1259374, 2018; Microphthalmia-associated transcription factor (Homo sapiens), O75030; inhibition, % at 2.6 µM; in the data active = inhibition above about 50%;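 also: 0% = vehicle wells with protein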
# Target sequence (O75030 whole entry, looked up): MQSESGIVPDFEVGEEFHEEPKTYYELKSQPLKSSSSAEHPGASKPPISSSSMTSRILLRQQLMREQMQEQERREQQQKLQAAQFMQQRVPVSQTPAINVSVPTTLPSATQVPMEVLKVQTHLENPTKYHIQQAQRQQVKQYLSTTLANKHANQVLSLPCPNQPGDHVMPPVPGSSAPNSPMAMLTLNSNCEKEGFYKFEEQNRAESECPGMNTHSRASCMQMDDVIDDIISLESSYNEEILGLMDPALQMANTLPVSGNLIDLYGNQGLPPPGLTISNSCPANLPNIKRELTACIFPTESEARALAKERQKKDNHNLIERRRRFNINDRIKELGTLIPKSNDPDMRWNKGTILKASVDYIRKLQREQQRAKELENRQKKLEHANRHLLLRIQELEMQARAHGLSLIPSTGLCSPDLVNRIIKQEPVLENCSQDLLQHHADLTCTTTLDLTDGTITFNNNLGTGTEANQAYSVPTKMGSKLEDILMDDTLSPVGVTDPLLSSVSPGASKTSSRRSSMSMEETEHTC
# FBW7 activator: FBW7 E3 ligase activators, primary screen, biochemical, AlphaScreen, human. F-box/WD repeat-containing protein 7 (Homo sapiens), Q969H0. AlphaScreen FBW7–phospho-cyclin E peptide binding, activator screen. normalized activity (activation), % at 26.1 µM. 0.13% of 650,000 active. AID 1259310, 2017; in the data active = normalized activity above about 1.9%;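 also: purified mutant Fbw7 with reduced substrate affinity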
# TEAD-YAP block: TEAD-YAP interaction inhibition, primary screen, TEAD-YAP interaction inhibitor project, luminescence, HEK-TIYL cells; TEAD-Gal4/YAP UAS-luciferase luminescence; inhibition, % at 9.12 µM; 1.4% of 640,000 active; in the data active = inhibition above about 32%;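 also: 0% = median of test compound wells and 100% = reference inhibitor wells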
# GPR151 activ: activators of human GPR151, primary screen, cell-based, PathHunter beta-arrestin, luminescence. 1% of 650,000 active. PathHunter beta-arrestin GPR151 cells. G-protein coupled receptor 151 (Homo sapiens), Q8TDV0. activation, % at 11.2 µM. AID 1508602, 2020; in the data active = activation above about 4.9%;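 also: 0% = median of compound wells and 100% = cells with positive control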
# MITF inh conf: MITF inhibitors, retest of hits, confirmation, biochemical, AlphaScreen, triplicate | shares compounds with MITF primary | AlphaScreen MITF homodimerization, biotin/His-MITF beads | inhibition, % at 2.6 µM | 16% of 4,700 active | AID 1259372, 2018;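 active = inhibition above a cutoff derived from the DMSO control wells, cut at about 28% in these data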;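 also: 0% = MITF dimer wells with DMSO only; inhibitors lower the bead chemiluminescence by keeping MITF from dimerizing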
# AS interf DR: AlphaScreen optical interference compounds, dose response, counter-screen, biochemical, HTS | IC50, µM | AlphaScreen optical interference counterscreen, cell-free | 6% of 480 active | shares compounds with MITF primary; call rule not given here
# AlphaScreen intf2: AlphaScreen optical interference compounds, counter-screen for MITF inhibitor project, biochemical, triplicate; 7.6% of 4,700 active; LysRS AlphaScreen counterscreen, signal interference; inhibition, % at 2.6 µM; shares compounds with MITF primary; AID 1259376, 2018;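 active = inhibition above a cutoff derived from the DMSO control wells, cut at about 30% in these data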
# * = called active by the depositor; / = not tested or not shown; ! = not active in a repeat.
SMILES,MITF primary,FBW7 activator,TEAD-YAP block,GPR151 activ,MITF inh conf,AlphaScreen intf2,others
Cc1ccc(NC(=O)C(NC(=O)C(c2ccccc2)c2ccccc2)C(C)C)cc1C (stereo not given),-9,0,-5,0,/,/,
Fc1ccccc1/C=C/c1ccncc1,-3,0,-20,-3,/,/,
O=C(CCc1nnc(Cc2cccc(C(F)(F)F)c2)o1)NCCCOc1cccnc1,-2,0,-15,1,/,/,
Cn1c(=O)c2ccccc2n2c(SCC(=O)Nc3nccs3)nnc12,2,0,6,0,/,/,
CN1CCN(CC(=O)Nc2c3c(nc4ccccc24)N(C)CC3)CC1,79*,0,7,0,-8,-3,
Nc1ncc(-c2ccccc2)nc1N1CCC(C(=O)O)CC1,-7,0,-22,0,/,/,
Cc1ccc(NC(=O)CC2NCCNC2=O)cc1C (stereo not given),72*,1,-14,0,7,21,
Nc1ccc(O)c(C(=O)O)c1,75*!,0,-4,-2,82*,-5,AS interf DR=>6.5
CCCN(CCC)C1=CC(=O)C(C)=C(C)C1=O,39,0,0,0,/,/,
Brc1ccc(CN2CCN(c3ccccn3)CC2)o1,52*,1,5,-1,6,2,
Cc1ccccc1CSCCC(=O)NC1CCCCC1C (stereo not given),8,0,-7,1,/,/,
COc1ccc(/C=C(/NC(=O)c2ccccc2)C(=O)Nc2ccc(F)cc2)cc1OC,67*,0,4,0,0,11,
COc1cc(C(=O)N2CCN(Cc3ccccc3[N+](=O)[O-])CC2)cc(OC)c1OC,67*,0,2,2,-17,-4,
COc1cccc(CN2CCN(Cc3ccc4ccccc4c3)CC2)c1OC,76*,0,-8,-1,-3,16,
O=[N+]([O-])c1ccc(N2CCN(Cc3ccccc3[N+](=O)[O-])CC2)cc1,9,-1,27,1,/,/,
COc1ccc(OC)c(S(=O)(=O)N(C)CC(=O)Nc2ccccc2F)c1,51*,0,-1,-1,20,8,
CC(C)(C)OC(=O)N1C(C(=O)O)CSC1c1cc2c(cc1[N+](=O)[O-])OCO2 (stereo not given),60*,0,-7,0,72*,-5,AS interf DR=>6.5
COc1ccc(S(=O)(=O)CCC(=O)N2CCN(c3cccc(C)c3C)CC2)cc1,63*,0,0,1,16,9,
CC(=O)Nc1ccc(S(=O)(=O)N2CCCC(c3ncncc3-c3cc(C)no3)C2)cc1 (stereo not given),0,0,-6,0,/,/,
O=C(Nc1ccccc1C(F)(F)F)c1ccc(F)c(S(=O)(=O)N2CCN(c3ccccc3)CC2)c1,12,1,18,-2,/,/,
CCOc1ccc(CN2CCN(Cc3ccc(CC)cc3)CC2)cc1,75*,0,12,1,11,6,
O=C(N1CCc2nc(N3CCOCC3)[nH]c(=O)c2C1)N(c1ccccc1)c1ccccc1,12,0,6,-1,/,/,
COc1ccccc1N(CC(=O)Nc1cc(C)cc(C)c1)S(=O)(=O)c1ccc(C)cc1,0,0,-1,-1,/,/,
COc1ccc(CC(=O)NCc2ccc(C)cc2)cc1,-1,0,31,1,/,/,
CCCCNCCOCCOc1cccc(Cl)c1,80*,0,6,1,5,6,
SMILES,MITF primary,FBW7 activator,TEAD-YAP block,GPR151 activ,MITF inh conf,AlphaScreen intf2,others
Cc1ccc([N+](=O)[O-])cc1S(=O)(=O)Nc1ccc(Nc2ncccc2[N+](=O)[O-])cc1,97*,0,-8,1,97*,-6,AS interf DR=>6.6
COC(=O)c1ccc(N2C(=O)CSC2c2ccccc2Br)cc1 (stereo not given),5,0,-17,1,/,/,
CN(C)CCCNS(=O)(=O)c1ccc2c(c1)OCCO2,63*,0,-4,-2,16,16,
CC1CCCC(N2CCN(C3CCN(Cc4ccccc4)CC3)CC2)C1 (stereo not given),34,0,12,0,/,/,
COc1ccccc1N1CCN(C2CCN(Cc3cccc(F)c3)CC2)CC1,62*,0,2,0,0,0,
CCCC(=O)N1CCN(c2cccc3c2C(=O)N(Cc2cnn(C)c2C)C3=O)CC1,97*,0,10,-2,-2,-6,
C=C1c2cccc(O)c2C(O)=C2C(=O)[C@]3(O)C(O)=C(C(N)=O)C(=O)[C@@H](N(C)C)[C@@H]3[C@@H](O)[C@H]12,54*,0,-7,0,41*!,6,AS interf DR=>6.5
COc1ccccc1CN1CCC(N2CCCCC2)CC1,70*,1,3,-1,3,21,
COc1ccc(-c2n[nH]c(=S)n2Cc2ccco2)cc1OC,-13,0,-7,1,/,/,
COc1ccc(OC)c(/C=N\NC(=O)CNc2ccccc2C)c1,63*,0,14,-1,-1,0,
Cc1cc(Cl)cc(C)c1OCCOCCNC(C)(C)C,67*,0,3,0,-11,-9,
COc1cc(Nc2ccc(NC(=O)c3cccc(F)c3)cc2)nc(C)n1,57*,0,15,1,-5,-6,
CCOC(=O)c1ccc(SCc2ccccc2F)c([N+](=O)[O-])c1,1,0,-2,0,/,/,
Cc1cc(C(=O)CSc2nnc(-c3cccs3)o2)c(C)n1CC1CCCO1 (stereo not given),18,0,-18,2,/,/,
Cn1c(-c2ccc(Cl)cc2)cnc1NCc1ccc(C#N)cc1,54*,0,-7,-1,-10,-13,
N#C/C(=C\c1cccc(Cl)c1)C(=O)NCc1ccccc1,1,0,1,0,/,/,
Fc1ccc2nc3c(nc2c1)c1ccccc1n3Cc1cc(Cl)cc2c1OCOC2,2,0,-11,0,/,/,
O=C(CCOc1ccccc1)Nc1cnn(CC(=O)N2CCCC2c2nccs2)c1 (stereo not given),11,0,7,1,/,/,
COc1ccc(CN2CCC(N3CCN(c4ccccc4)CC3)CC2)cc1OC,56*,0,19,-2,-6,-10,
O=[N+]([O-])c1ccc(CN2CCN(c3ncccn3)CC2)o1,58*,0,9,0,5,1,
Cc1cc(OCCN2CCNCC2)cc(C)c1Cl,62*,0,5,0,0,2,
CC(=O)c1c(C)sc(N)c1C#N,24,0,3,1,/,/,
CN(Cc1ccccc1)C(=O)COC(=O)/C=C/c1ccco1,11,0,-5,-1,/,/,
CC(=O)Nc1ccc(OS(=O)(=O)c2ccccc2[N+](=O)[O-])cc1,56*,0,-23,-1,-8,-2,

# Assay outcomes deposited in PubChem by The Scripps Research Institute Molecular Screening Center.
